Values joined by “and” are separate entries in the source; they are usually repeats but may differ in a detail not shown here. Equal values may be shown once. This is part of a sample that, as a whole, favours compounds with a hit. Of some 83,000 tested, about 20% had one in any assay.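 96-well plates, one dose, 48 hours. Percent growth reported; active if below 10.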 Active and inactive are the calls of the source. Where a SMILES comes first, the peptide text is derived from it.

In this test the test system is HCC-2998 colon. In words: NCI-60 one-dose screen, 48 h (100 = growth as untreated, 0 = no growth, -100 = all killed). Conditions: 10 µM unless noted. The procedure: Growth inhibition of the HCC-2998 human tumor cell line is measured as a screen for anti-cancer activity. Cells are grown in 96 well plates and exposed to the test compound for 48 hours. Compounds are tested at a single concentration, which is 10^-5 M for most compounds. The reported endpoint is percent growth (GI% or GIPRCNT), where numbers from 0 - 100% represent growth inhibition, and numbers from -100% - 0 represent cell death. For example, a value of 40 represents 60% growth inhibition. A value of 0 means no net growth occurred over the course of the experiment. A value of -40 indicates 40% of cells at the beginning of the experiment died by the end of the experiment. A value of -100 means all cells are dead at the end of the experiment.
NCI-60 Human Tumor Cell Lines Screen was performed using the standard one-dose NCI protocol, which is described in more detail at https://dtp.cancer.gov/discovery_development/nci-60/default.htm.
Compounds with GIPRCNT values below 10 were considered active. Activity score was based on GIPRCNT using the following formula: […]
Score is 0 for GIPRCNT values of 100 or above, 50 for GIPRCNT values of 0, and 100 for GIPRCNT values of -100.
On to `Nc1ncnc2c1ncn2C1OC(COP(=O)(O)O)C(O)C1O` (stereo not given), for which the growth was 104% (inactive).

In the case of `Nc1ccc2c(O)cc(S(=O)(=O)O)cc2c1`, the growth was 88.6% (inactive) and 107% (inactive).

Consider `O=CN1CCCCC1`, for which the growth was 105% (inactive).

With `O=C1c2c(O)ccc(O)c2C(=O)c2c(NCCNCCO)ccc(NCCNCCO)c21`, the growth is -88.5% (active).

Turning to `CC1CCC(C(C)C)C(NNC(N)=O)C1` (stereo not given), the growth is 91.8% (inactive).

With `c1ccc(CNCCNCc2ccccc2)cc1`, the growth was 116% (inactive).

For `N#CC(C#N)N=Nc1ccc(Cl)cc1`, the growth was 75.3% (inactive).

For `O=C(O)/C=C\C(=O)Nc1cccc2ccccc12`, the growth is 118% (inactive) and 96.8% (inactive).

As for `Cc1cc2ccccc2cn1`, the growth was 112% (inactive) and 118% (inactive).

Take `CCCCCCCCCCCCCCCCC(C(=O)O)C(O)(CC(=O)O)C(=O)O` (stereo not given): the growth is 96.9% (inactive).

As to `CC(C)(O)C(=O)O`, the growth was 119% (inactive).

Turning to `CCCCOC(=O)/C=C\C(=O)NC(N)=O`, the growth is 108% (inactive).

For the molecule `O=C1C=C(Nc2ccccc2)c2ccccc2C1=O`, the growth is 54.3% (inactive) and 90.5% (inactive).

As to `Oc1ccc(Cc2ccccc2Cl)c(O)c1`, the growth was 91.3% (inactive).

Regarding `NC(Cc1ccccc1)C(=O)NC(Cc1ccccc1)C(=O)O` (stereo not drawn) (H-Phe-Phe-OH; configuration not given here), the growth is 112% (inactive).

`CCCCCCCCCCCCCCCc1ccc(N)c(OC2OC(CO)C(O)C(O)C2O)c1` (stereo not given): the growth is 9.53% (active).

Regarding `COc1ccc(C(=O)CC(c2ccccc2)C(C#N)c2ccccc2)cc1` (stereo not given), the growth is 99.1% (inactive).

Turning to `CN(C)c1ccc(/C=C\C(=O)c2ccccc2)cc1`, the growth is 97.1% (inactive) and 88.3% (inactive) and 100% (inactive).

For the molecule `CCOC(=O)c1c(C)cc(=O)oc1C`, the growth is 103% (inactive).

Regarding `c1ccc(-c2nc3ccccc3s2)cc1`, the growth was 97.2% (inactive).

Take `c1ccc2c(c1)OC1OC2Oc2ccccc21`: the growth is 105% (inactive).

Regarding `Cc1ccc(=O)[nH]n1`, the growth was 98.2% (inactive) and 107% (inactive).

Regarding `CC1CCC2(C(=O)O)CCC3(C)C(=CCC4C5(C)CCC(O)C(C)(C)C5CCC43C)C2C1C` (stereo not given), the growth is -29% (active) and 91.4% (inactive).

Turning to `CC(C)C(C)(C)c1ccc(O)cc1`, the growth is 114% (inactive).

On to `Cc1cc(-c2ccc(N=Nc3ccc4c(S(=O)(=O)O)cc(S(=O)(=O)O)c(N)c4c3O)c(C)c2)ccc1N=Nc1ccc2c(S(=O)(=O)O)cc(S(=O)(=O)O)c(N)c2c1O`, for which the growth was 117% (inactive).

Consider `ClCCOCCOc1ccc(C2CCCCC2)cc1`, for which the growth is 106% (inactive).

In the case of `OCCN1CCCCCCC1`, the growth was 100% (inactive).

Turning to `O=C(O)CCCl`, the growth is 104% (inactive).

With `COc1ccc(N/C=C/C2=[N+](C)c3ccccc3C2(C)C)c(OC)c1`, the growth was 98.4% (inactive).

For the molecule `NC(=O)NCCCC(N)C(=O)O` (stereo not given), the growth is 110% (inactive).

`CCCCNc1ccc(Nc2ccccc2)cc1`: the growth was 92% (inactive).

As for `CCCCCCCCCCNC(=O)CI`, the growth is 98.4% (inactive).

As for `N#CC(C#N)N=Nc1cc(Cl)ccc1Cl`, the growth was 104% (inactive).

As for `Nc1nc(N)c2[nH]cnc2n1`, the growth is 86% (inactive).

For the molecule `CC(=O)OC(C)C(=O)NCC(C)O` (stereo not given), the growth is 99.4% (inactive).

With `C/C(=C\c1ccccc1)c1ccccn1`, the growth was 117% (inactive).

In the case of `CCc1cc(C)cc(O)c1`, the growth was 104% (inactive).

As for `O=c1[nH]cnc2c1ncn2C1OC(CO)C(O)C1O` (stereo not given), the growth was 102% (inactive) and 113% (inactive) and 127% (inactive).

As to `CC(=O)OCC1OC(OC(C)=O)C(OC(C)=O)C(OC(C)=O)C1OC(C)=O` (stereo not given), the growth is 111% (inactive) and 101% (inactive).

Turning to `NC(Cc1c[nH]c2ccccc12)C(=O)O` (stereo not given), the growth was 103% (inactive) and 101% (inactive).

(Values after PubChem BioAssay (NCI).)
